Values without a mark were called inactive. Activity calls are given as the source filed them. Rule as the data show it, unless noted: active = inhibition above about 25%; inactive = the rest.
How the values were obtained:
[1] = target: Nuclear receptor coactivator 1 (Homo sapiens) (UniProt Q15788); experiment: SRC1 coactivator transcriptional activity inhibitors, confirmation, cell-based, luminescence, quadruplicate (AID 588820;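 active = mean inhibition above 46.68%, the untreated control wells mean plus 3 SD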;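 also: 0% = DMSO wells and 100% = gossypol 36 µM treated wells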); details: HEK293 GAL4-SRC1 luciferase reporter, at 3.6 µM, active compounds read high
[2] = VP16 transactivation inhibitors, counter-screen for SRC1 inhibitor project, cell-based, luminescence, high throughput (AID 588824); details: cell-based VP16 transactivation luciferase luminescence; at 3.6 µM; active compounds read high

Nuclear receptor coactivator 1 (Homo sapiens), sequence (Q15788 whole entry, looked up, the tested form may be a part): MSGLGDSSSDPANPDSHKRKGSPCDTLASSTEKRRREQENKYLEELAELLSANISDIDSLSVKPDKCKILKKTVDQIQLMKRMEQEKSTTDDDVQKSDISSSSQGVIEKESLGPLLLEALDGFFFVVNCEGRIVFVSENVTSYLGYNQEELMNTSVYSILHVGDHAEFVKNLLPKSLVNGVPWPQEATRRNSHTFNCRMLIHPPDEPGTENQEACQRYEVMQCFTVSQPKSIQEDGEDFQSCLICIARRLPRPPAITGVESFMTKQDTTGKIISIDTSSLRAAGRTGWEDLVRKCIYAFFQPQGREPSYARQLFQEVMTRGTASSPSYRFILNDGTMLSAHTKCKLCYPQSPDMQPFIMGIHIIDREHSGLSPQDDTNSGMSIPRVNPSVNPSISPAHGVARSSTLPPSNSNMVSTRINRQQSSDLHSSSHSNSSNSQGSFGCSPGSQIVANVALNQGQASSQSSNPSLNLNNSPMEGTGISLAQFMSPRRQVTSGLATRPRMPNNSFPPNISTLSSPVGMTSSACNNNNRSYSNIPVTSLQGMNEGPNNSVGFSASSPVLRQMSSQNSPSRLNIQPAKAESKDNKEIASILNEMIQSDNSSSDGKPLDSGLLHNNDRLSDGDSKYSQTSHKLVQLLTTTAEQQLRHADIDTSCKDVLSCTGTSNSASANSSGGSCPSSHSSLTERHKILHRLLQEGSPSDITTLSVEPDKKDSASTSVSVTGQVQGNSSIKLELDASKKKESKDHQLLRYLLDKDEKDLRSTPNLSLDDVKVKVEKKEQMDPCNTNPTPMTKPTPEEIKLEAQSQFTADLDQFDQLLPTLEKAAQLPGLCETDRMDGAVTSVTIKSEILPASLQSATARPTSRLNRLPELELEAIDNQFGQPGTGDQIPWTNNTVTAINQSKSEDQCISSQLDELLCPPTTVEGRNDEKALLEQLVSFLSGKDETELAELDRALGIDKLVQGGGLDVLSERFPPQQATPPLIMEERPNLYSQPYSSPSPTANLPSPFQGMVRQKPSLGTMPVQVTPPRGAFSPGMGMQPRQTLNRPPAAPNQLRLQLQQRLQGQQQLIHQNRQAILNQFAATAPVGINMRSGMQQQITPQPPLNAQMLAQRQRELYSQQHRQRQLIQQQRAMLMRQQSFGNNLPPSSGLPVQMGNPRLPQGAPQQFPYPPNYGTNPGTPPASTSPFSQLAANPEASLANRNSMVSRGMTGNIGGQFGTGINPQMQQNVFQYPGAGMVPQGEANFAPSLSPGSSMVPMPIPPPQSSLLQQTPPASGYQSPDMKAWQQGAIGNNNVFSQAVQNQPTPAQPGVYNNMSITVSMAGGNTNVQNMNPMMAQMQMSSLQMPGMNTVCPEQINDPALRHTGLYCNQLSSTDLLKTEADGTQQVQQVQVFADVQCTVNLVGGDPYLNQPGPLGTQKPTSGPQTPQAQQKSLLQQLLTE

Row | Structure (SMILES) | inhibition [1] | inhibition [2]
1 | CCN1CCN(c2ccc(S(=O)(=O)N3CCCCC3)cc2NC(=O)/C=C/c2cc(OC)ccc2OC)CC1 | -0.69% | 7.17%
2 | Cc1ccc(NC(=O)CN(C(=O)N2CCN(C)CC2)S(=O)(=O)c2ccc(C)cc2)cc1 | -4.36% | -2.41%
3 | Cn1cc(S(=O)(=O)Nc2ccc(OC(F)(F)F)cc2)c(=O)n(C)c1=O | 6.39% | -5.51%
4 | CCOC(=O)N1CCN(C2=Nc3cccc4cccc2c34)CC1 | -13.8% | -0.04%
5 | COc1cc(OC)c(OC)cc1/C=C1\CC(C)C/C(=C\c2cc(OC)c(OC)cc2OC)C1=O (centres undefined) | -33.6% | 2.73%
6 | COc1ccc(CCN(C)C(=O)CSc2nnc(C3CC3)n2N)cc1OC | 6.18% | 12.5%
7 | CC(=O)c1cc2c(C)cc(=O)oc2cc1O | 19.4% | 6.17%
8 | O=C(CSc1nc(C2CC2)nc2ccccc12)Nc1cccc(O)c1 | -0.77% | 1.43%
9 | Cc1nc2ccccn2c1-c1ccnc(=S)[nH]1 | 31.1% | 11.1%
10 | O=C(NCc1ccccc1)c1cc(S(=O)(=O)N2CCCCC2)ccc1N1CCOCC1 | -1.88% | 11.3%
11 | Cc1ccc2nc(C)c3c(c2c1)N(c1ccc(F)cc1)CC3 | 16.4% | 30.5% (active)
12 | Cc1ccc(-c2c[n+]3c(n2-c2ccccc2)CCC3)cc1 | 10.5% | 20.3%

Reference: PubChem BioAssay
